Many of the other results were omitted from the sample, so the strongest signals are more common in it than they were.
B1: CLL-1 (Homo sapiens) (protein)
chain: MWIDFFTYSSMSEEVTYADLQFQNSSEMEKIPEIGKFGEKAPPAPSHVWRPAALFLTLLCLLLLIGLGVLASMFHVTLKIEMKKMNKLQNISEELQRNISLQLMSNMNISNKIRNLSTTLQTIATKLCRELYSKEQEHKCKPCPRRWIWHKDSCYFLSDDVQTWQESKMACAAQNASLLKINNKNALEFIKSQSRSYDYWLGLSPEEDSTRGMRVDNIINSSAWVIRNAPDLNNMYCGYINRLYVQYYHCTYKKRMICEKMANPVQLGSTYFREA
B2: Surfactant Protein D (Human); Neck + Carbohydrate Recognition Domain (NCRD) (Homo sapiens) (protein)
chain: MLLFLLSALVLLTQPLGYLEAEMKTYSHRTMPSACTLVMCSSVESGLPGRDRDGREGPRGEKGDPGLPGAAGQAGMPGQAGPVGPKGDNGSVGEPGPKGDTGPSGPPGPPGVPGPAGREGALGKQGNIGPQGKPGPKGEAGPKGEVGAPGMQGSAGARGLAGPKGERGVPGERGVPGNTGAAGSAGAMGPQGSPGARGPPGLKGDKGIPGDKGAKGESGLPDVASLRQQVEALQGQVQHLQAAFSQYKKVELFPNGQSVGEKIFKTAQFVKPFTEAQLLCTQAGGQLASPRSAAENAALQQLVVAKNEAAFLSMTDSKTEGKFTYPTGESLVYSNWAPGEPNDNGGSEDCVEIFTNGKWNDRACGEKRLVVCEF

What was measured:
Assay in all cases: glycan array binding signal (z-score within array); higher = stronger binding
[1] = biological target: Fuc(a1-2)[GalNAc(a1-3)]Gal(b1-4)Glc; conditions: glycan notation: IUPAC condensed, linker removed
Procedure, shortened: (§1)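 Glycan array binding is given as a within-array Z-score, which can be read as non-binding when negative. The arrays, 3228 of them, came from the Consortium for Functional Glycomics database and were retained only where the protein sequence was available. Z-scores were averaged across arrays of the same protein sequence at different concentrations or buffers and across linkers.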

[2] = biological target: Gal(b1-3)GalNAc(b1-4)Gal(b1-4)Glc; conditions: glycan notation: IUPAC condensed, linker removed
Procedure, shortened: as §1

[3] = biological target: Gal(b1-4)GlcNAc(b1-3)Gal(b1-4)[Fuc(a1-3)]GlcNAc(b1-3)Gal(b1-4)[Fuc(a1-3)]GlcNAc; conditions: glycan notation: IUPAC condensed, linker removed
Procedure, shortened: as §1

[4] = biological target: Gal(b1-4)GlcNAc(b1-3)GalNAc; conditions: glycan notation: IUPAC condensed, linker removed
Procedure, shortened: as §1

[5] = biological target: Gal3S6S(b1-4)GlcNAc6S; conditions: glycan notation: IUPAC condensed, linker removed
Procedure, shortened: as §1

[6] = biological target: Glc(a1-4)Glc; conditions: glycan notation: IUPAC condensed, linker removed
Procedure, shortened: as §1

[7] = biological target: GlcNAc(b1-3)GalNAc; conditions: glycan notation: IUPAC condensed, linker removed
Procedure, shortened: as §1

[8] = biological target: GlcNAc(b1-3)[GlcNAc(b1-6)]GalNAc; conditions: glycan notation: IUPAC condensed, linker removed
Procedure, shortened: as §1

[9] = biological target: GlcNAc(b1-4)[GlcNAc(b1-6)]GalNAc; conditions: glycan notation: IUPAC condensed, linker removed
Procedure, shortened: as §1

[10] = biological target: Neu5Ac(a2-3)Gal(b1-3)[Fuc(a1-4)]GlcNAc; conditions: glycan notation: IUPAC condensed, linker removed
Procedure, shortened: as §1

[11] = biological target: Neu5Ac(a2-3)Gal(b1-4)GlcNAc; conditions: glycan notation: IUPAC condensed, linker removed
Procedure, shortened: as §1

[12] = biological target: Neu5Ac(a2-3)Gal(b1-4)GlcNAc(b1-3)Gal(b1-4)GlcNAc(b1-3)Gal(b1-4)GlcNAc; conditions: glycan notation: IUPAC condensed, linker removed
Procedure, shortened: as §1

[13] = biological target: Neu5Ac(a2-3)Gal(b1-4)[Fuc(a1-3)]GlcNAc6S; conditions: glycan notation: IUPAC condensed, linker removed
Procedure, shortened: as §1

[14] = biological target: Neu5Ac9Ac(a2-6)Gal(b1-4)GlcNAc; conditions: glycan notation: IUPAC condensed, linker removed
Procedure, shortened: as §1

[15] = biological target: Neu5Gc(a2-6)Gal(b1-4)GlcNAc; conditions: glycan notation: IUPAC condensed, linker removed
Procedure, shortened: as §1

[16] = biological target: Fuc(a1-2)[Gal(a1-3)]Gal(b1-4)[Fuc(a1-3)]GlcNAc; conditions: glycan notation: IUPAC condensed, linker removed; mutation: D325N
Procedure, shortened: as §1

[17] = biological target: Fuc(a1-3)[Gal3S(b1-4)]Glc6S; conditions: glycan notation: IUPAC condensed, linker removed; mutation: D325N
Procedure, shortened: as §1

[18] = biological target: Gal(a1-2)Gal; conditions: glycan notation: IUPAC condensed, linker removed; mutation: D325N
Procedure, shortened: as §1

[19] = biological target: Gal(a1-3)Gal(b1-3)GlcNAc; conditions: glycan notation: IUPAC condensed, linker removed; mutation: D325N
Procedure, shortened: as §1

[20] = biological target: Gal(a1-3)Gal(b1-4)Glc; conditions: glycan notation: IUPAC condensed, linker removed; mutation: D325N
Procedure, shortened: as §1

[21] = biological target: Gal(b1-3)[Neu5Ac(b2-6)]GalNAc; conditions: glycan notation: IUPAC condensed, linker removed; mutation: D325N
Procedure, shortened: as §1

[22] = biological target: Gal(b1-4)GlcNAc(b1-6)Gal(b1-4)GlcNAc(b1-6)GalNAc; conditions: glycan notation: IUPAC condensed, linker removed; mutation: D325N
Procedure, shortened: as §1

[23] = biological target: Gal(b1-4)GlcNAc(b1-6)GalNAc; conditions: glycan notation: IUPAC condensed, linker removed; mutation: D325N
Procedure, shortened: as §1

[24] = biological target: Gal(b1-4)GlcNAc(b1-6)[Gal(b1-3)]GalNAc; conditions: glycan notation: IUPAC condensed, linker removed; mutation: D325N
Procedure, shortened: as §1

[25] = biological target: GlcNAc(b1-3)Gal(b1-4)Glc; conditions: glycan notation: IUPAC condensed, linker removed; mutation: D325N
Procedure, shortened: as §1

[26] = biological target: GlcNAc(b1-6)Gal(b1-4)GlcNAc; conditions: glycan notation: IUPAC condensed, linker removed; mutation: D325N
Procedure, shortened: as §1

[27] = biological target: Man(a1-2)Man(a1-2)Man(a1-3)Man; conditions: glycan notation: IUPAC condensed, linker removed; mutation: D325N
Procedure, shortened: as §1

[28] = biological target: Man(a1-2)Man(a1-3)[Man(a1-2)Man(a1-6)]Man; conditions: glycan notation: IUPAC condensed, linker removed; mutation: D325N
Procedure, shortened: as §1

[29] = biological target: Man(a1-2)Man(a1-3)[Man(a1-2)Man(a1-6)]Man(a1-6)[Man(a1-2)Man(a1-2)Man(a1-3)]Man; conditions: glycan notation: IUPAC condensed, linker removed; mutation: D325N
Procedure, shortened: as §1

[30] = biological target: Man(a1-2)Man(a1-6)[Man(a1-3)]Man(a1-6)[Man(a1-2)Man(a1-2)Man(a1-3)]Man; conditions: glycan notation: IUPAC condensed, linker removed; mutation: D325N
Procedure, shortened: as §1

[31] = biological target: Man(a1-3)[Man(a1-6)]Man(a1-6)[Man(a1-3)]Man; conditions: glycan notation: IUPAC condensed, linker removed; mutation: D325N
Procedure, shortened: as §1

[32] = biological target: Man(a1-3)[Man(a1-6)]Man(a1-6)[Man(a1-3)]Man(b1-4)GlcNAc(b1-4)GlcNAc; conditions: glycan notation: IUPAC condensed, linker removed; mutation: D325N
Procedure, shortened: as §1

[33] = biological target: Neu5Ac(a2-3)Gal(b1-3)GlcNAc; conditions: glycan notation: IUPAC condensed, linker removed; mutation: D325N
Procedure, shortened: as §1

[34] = biological target: Neu5Ac(a2-3)Gal(b1-4)[Fuc(a1-3)]GlcNAc(b1-3)Gal(b1-4)GlcNAc; conditions: glycan notation: IUPAC condensed, linker removed; mutation: D325N
Procedure, shortened: as §1

[35] = biological target: Neu5Ac(a2-3)GalNAc(b1-4)GlcNAc; conditions: glycan notation: IUPAC condensed, linker removed; mutation: D325N
Procedure, shortened: as §1

[36] = biological target: Neu5Ac(a2-6)Gal; conditions: glycan notation: IUPAC condensed, linker removed; mutation: D325N
Procedure, shortened: as §1

[37] = biological target: Neu5Ac(a2-6)Gal(b1-4)Glc; conditions: glycan notation: IUPAC condensed, linker removed; mutation: D325N
Procedure, shortened: as §1

[38] = biological target: Neu5Ac(a2-6)GalNAc; conditions: glycan notation: IUPAC condensed, linker removed; mutation: D325N
Procedure, shortened: as §1

[39] = biological target: Neu5Ac(a2-8)Neu5Ac(a2-8)Neu5Ac; conditions: glycan notation: IUPAC condensed, linker removed; mutation: D325N
Procedure, shortened: as §1

| Binder | glycan array binding signal (z-score) [1] | glycan array binding signal (z-score) [2] | glycan array binding signal (z-score) [3] | glycan array binding signal (z-score) [4] | glycan array binding signal (z-score) [5] | glycan array binding signal (z-score) [6] | glycan array binding signal (z-score) [7] | glycan array binding signal (z-score) [8] | glycan array binding signal (z-score) [9] | glycan array binding signal (z-score) [10] | glycan array binding signal (z-score) [11] | glycan array binding signal (z-score) [12] | glycan array binding signal (z-score) [13] | glycan array binding signal (z-score) [14] | glycan array binding signal (z-score) [15] | glycan array binding signal (z-score) [16] | glycan array binding signal (z-score) [17] | glycan array binding signal (z-score) [18] | glycan array binding signal (z-score) [19] | glycan array binding signal (z-score) [20] | glycan array binding signal (z-score) [21] | glycan array binding signal (z-score) ([3]; mutation: D325N) | glycan array binding signal (z-score) [22] | glycan array binding signal (z-score) [23] | glycan array binding signal (z-score) [24] | glycan array binding signal (z-score) [25] | glycan array binding signal (z-score) [26] | glycan array binding signal (z-score) [27] | glycan array binding signal (z-score) [28] | glycan array binding signal (z-score) [29] | glycan array binding signal (z-score) [30] | glycan array binding signal (z-score) [31] | glycan array binding signal (z-score) [32] | glycan array binding signal (z-score) [33] | glycan array binding signal (z-score) [34] | glycan array binding signal (z-score) [35] | glycan array binding signal (z-score) [36] | glycan array binding signal (z-score) [37] | glycan array binding signal (z-score) [38] | glycan array binding signal (z-score) [39] |
| --- | --- | --- | --- | --- | --- | --- | --- | --- | --- | --- | --- | --- | --- | --- | --- | --- | --- | --- | --- | --- | --- | --- | --- | --- | --- | --- | --- | --- | --- | --- | --- | --- | --- | --- | --- | --- | --- | --- | --- | --- |
| B1 | -0.065 | -0.279 | -0.107 | -0.238 | 3.91 | 1 | -0.228 | -0.19 | -0.247 | 1.22 | -0.14 | 2.45 | -0.15 | -0.216 | -0.231 | – | – | – | – | – | – | – | – | – | – | – | – | – | – | – | – | – | – | – | – | – | – | – | – | – |
| B2 | – | – | – | – | – | – | – | – | – | – | – | – | – | – | – | -0.1 | -0.117 | -0.109 | -0.169 | -0.123 | -0.139 | -0.105 | -0.132 | -0.138 | -0.128 | -0.118 | -0.138 | 2.18 | 1.77 | 9.38 | 8.54 | 11.2 | 0.338 | -0.127 | -0.114 | -0.148 | -0.148 | -0.153 | -0.129 | -0.163 |
